Among the data in PubChem BioAssay (EPA / NIEHS) are outcome and AC50 values, retold here.

Active and inactive are the calls of the source. How the source made its calls: active means hit-call score of the fitted dose curve at least 0.9, where 1 is the maximum; inactive means score below 0.9.

The AC50 is the concentration giving half of the maximal activity seen.

A short description of the assay: ATG_M_19_CIS: Attagene CIS-FACTORIAL HepG2 Assay for M19 Transcription Factor (Internal Marker) (AID 2282939). Conditions: HepG2 Attagene CIS-FACTORIAL M19 internal marker reporter; actives raise or lower the signal. As for the experimental part: ATG_CIS is a cell-based, multiplexed-readout assay that uses HepG2, a human liver cell line, with measurements taken at 24 hours after chemical dosing in a 24-well plate.ATG_M_19_CIS is one of 52 assay component(s) measured or calculated from the ATG_CIS assay. It is designed to make measurements of mRNA induction, a form of inducible reporter, as detected with fluorescence intensity signals by Reverse transcription polymerase chain reaction (RT-PCR) and Capillary electrophoresis technology.Data from the assay component ATG_M_19_CIS was analyzed into 1 assay endpoint. This assay endpoint, ATG_M_19_CIS, was analyzed with bidirectional fitting relative to DMSO as the negative control and baseline of activity. Using a type of inducible reporter, measures of mRNA for gain or loss-of-signal activity can be used to understand the background control at the transcription factor-level as they relate to the gene . Furthermore, this assay endpoint can be referred to as a secondary readout, because this assay has produced multiple assay endpoints where this one serves a background control function. To generalize the intended target to other relatable targets, this assay endpoint is annotated to the background measurement intended target family, where the subfamily is internal marker.
Human liver HepG2 cells are transiently transfected with multiple reporter transcription units (MRTUs) in 6-well plates using FuGene 6 reagent (Roche; 3 ml FuGene/1 mg DNA). The MRTU constructs are regulated by a cis-regulating element (promoter). […] A major difference between the CIS and TRANS system is that in CIS activities of endogenous TFs are measured, whereas the TRANS assay evaluates changes in activities of exogenous, chimeric NR-Gal4 proteins. […] At the end of 24 hour incubation, total RNA was isolated using TriZol reagent (Invitrogen). The isolated RNA is then reverse-transcribed using oligo(dT) primer and Mo-MLV reverse transcriptase (Invitrogen) with DNAse I (Ambion) treatment for 30 min. The one-tenth of the produced cDNA was amplified by PCR using Taq DNA polymerase (Invitrogen) and two reporter sequence-specific primers. The PCR products were fluorescently labeled by primer extension with 6-arboxyfluorescein (6-FAM) 5'-labeled reporter sequence-specific primer (2 min at 95 C, 20 s at 68 C and 10 min at 72 C) and these products were digested with 5U of HpaI (New England Biolabs) for 2h at 37 C. The fragments were purified using Qiaquick PCR columns (Qiagen), analyzed on an ABI 3130xL genetic analyzer (Applied Biosystems) with peak positions identified by using a set of X-rhodamine (ROX)-labeled MapMarker1000 molecular weight standards (BioVentures). The raw capillary electrophoresis data was processed using Attagraph software (Attagene).
As to `O=c1[nH]cccc1O`, the call was inactive.

As to `CC1=CCC2C(=O)OC(=O)C2C1` (stereo not given), the outcome was inactive. Same read-out and setting: as for `CN(N=O)C(=O)N[C@@H]1[C@@H](O)[C@H](O)[C@@H](CO)O[C@@H]1O`, the entry is “inactive”. The same measure, in the same setting: as for `OCC(F)(F)C(F)(F)C(F)(F)C(F)(F)C(F)(F)C(F)(F)C(F)(F)C(F)(F)CO`, the entry is “inactive”; as for `OCC(F)(F)C(F)(F)C(F)(F)CO`, “inactive”; as for `O=C1c2c(O)ccc(Nc3ccc(CCO)cc3)c2C(=O)c2c([N+](=O)[O-])ccc(O)c21`, “inactive”.

On to `O=C(F)C1(F)C(F)(F)C(F)(F)C(F)(F)C(F)(F)C1(F)F`, for which the result was inactive.

Consider `C=CC(=O)OCC(F)(F)C(F)(F)C(F)(F)COC(=O)C=C`, for which the compound was called inactive. Consider `CC1CCCCC1`, for which the call was inactive. The same measure, in the same setting: the result for `CSc1ccc(O)cc1C` reads “inactive”; that for `F[Si-2](F)(F)(F)(F)F`, “inactive”. The same measure, in the same setting: as for `NC(=O)C(F)(F)C(F)(F)C(F)(F)C(F)F`, the entry is “inactive”; as for `CC(=O)C=O`, “inactive”. Still for that read-out and setting: the result for `CCn1c2ccccc2c2ccccc21` reads “inactive”. For the compound `OCCC(O)CO` (stereo not given), the compound was called inactive. `CCC/C=C/CO`: the outcome was inactive. Still for that read-out and setting: the result for `O=C(Cl)C(F)(F)C(F)(F)C(F)(F)C(F)(F)C(F)(F)C(F)(F)C(F)(F)F` reads “inactive”. Still for that read-out and setting: as for `CCOCN(C(=O)CS(=O)(=O)O)c1c(C)cccc1CC`, the entry is “inactive”; as for `OCC(O)CC(F)(F)C(F)(F)C(F)(F)C(F)(F)F` (stereo not given), “inactive”. As for `CCCCCC/C=C/CCCCCCCC(=O)O`, the compound was classed as inactive. Consider `CC1=CCC(=O)O1`, for which the call was inactive. The same measure, in the same setting: the result for `COC(=O)c1ccc(C=O)cc1` reads “inactive”; that for `N#Cc1ccccc1O`, “inactive”.

Regarding `CO[Si](C)(CCC(F)(F)C(F)(F)C(F)(F)C(F)(F)C(F)(F)C(F)(F)F)OC`, the compound was called inactive. `O=C(Cl)c1ccc(Cl)cc1Cl`: the compound was called inactive. On the same count and under the same terms, as for `O=S(=O)(O)CCC(F)(F)C(F)(F)C(F)(F)C(F)(F)F`, the entry is “inactive”; as for `O=C(Cl)C(F)(F)C(F)(F)C(F)(F)C(F)(F)C(F)(F)C(F)(F)F`, “inactive”. The same measure, in the same setting: as for `Brc1nc2ccccc2s1`, the entry is “inactive”. The same measure, in the same setting: as for `CCCC(=O)OCC(COC(=O)CCC)OC(=O)CCC`, the entry is “inactive”. Regarding `CCCCCCCCCc1ccc(OCCO)cc1`, the half-maximal activity concentration (AC50) is 25.2 µM (active).

For the compound `NC(=O)C(F)(F)C(F)(F)C(F)(F)F`, the compound was classed as inactive. Same read-out and setting: as for `CCN=C1C=CC(=C(c2ccc(N(CC)CC)cc2)c2ccc(N(CC)CC)cc2)c2ccccc21`, the entry is “inactive”. Same read-out and setting: the result for `O=C1OC(=O)c2ccc3c4c(ccc1c24)C(=O)OC3=O` reads “inactive”. As for `O=C(c1ccccc1)c1ccc(O)cc1O`, the compound was classed as inactive. For the compound `CCCCCCCCn1sc(Cl)c(Cl)c1=O`, the compound was classed as inactive. The same measure, in the same setting: the result for `CCCCCCCCCCCCC[N+](C)(C)Cc1ccccc1` reads “inactive”; that for `NC(=O)C(F)(F)C(F)(F)C(F)(F)C(F)(F)C(N)=O`, “inactive”.

Take `CC(C)(C)c1cc(CCC(=O)OCC(COC(=O)CCc2cc(C(C)(C)C)c(O)c(C(C)(C)C)c2)(COC(=O)CCc2cc(C(C)(C)C)c(O)c(C(C)(C)C)c2)COC(=O)CCc2cc(C(C)(C)C)c(O)c(C(C)(C)C)c2)cc(C(C)(C)C)c1O`: the compound was called inactive. The same measure, in the same setting: the result for `C=C(C)CCCC` reads “inactive”; that for `CC(C)OC(=O)COc1ccc(Cl)cc1Cl`, “inactive”.
